Results as given in publication PMC4081100, “A DNA-binding-site landscape and regulatory network analysis for NAC transcription factors in Arabidopsis thaliana”.

Legend:
Experiment in all cases: universal protein binding microarray (PBM); transcription factors of Arabidopsis thaliana; high values mean tight binding
GST-ANAC092(1-176) = molecular target: T1, GST-ANAC092(1-176) (Arabidopsis thaliana, UniProt Q9FKA0 1-176); conditions: protein: recombinant; tags: GST; chain copies: 2; dsDNA, one strand shown
T1 sequence: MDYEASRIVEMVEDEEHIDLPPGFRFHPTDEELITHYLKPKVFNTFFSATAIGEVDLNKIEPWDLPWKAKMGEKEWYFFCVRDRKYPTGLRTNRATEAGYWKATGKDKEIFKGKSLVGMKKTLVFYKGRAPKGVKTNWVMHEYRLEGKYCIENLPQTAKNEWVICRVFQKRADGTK
Outline: (§1)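 Cells were induced to make GST-tagged NAC-domain, full-length or DNA-binding-domain proteins, and zinc acetate was added for zinc-finger proteins. These proteins were purified on glutathione–Sepharose 4B, quantified by A280 or anti-GST western blot, and applied in duplicate at 200 to 500 nM final to custom all-10-mer Agilent 4 × 180K arrays that primer extension had made double-stranded. Binding is given as the normalised enrichment score (E-score) for scored gapped and ungapped 8-mers.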

GST-ANAC019 NAC domain = molecular target: T2, GST-ANAC019 NAC domain (Arabidopsis thaliana, UniProt Q9C932 14-162); conditions: protein: recombinant; tags: GST; chain copies: 2; dsDNA, one strand shown
T2 sequence: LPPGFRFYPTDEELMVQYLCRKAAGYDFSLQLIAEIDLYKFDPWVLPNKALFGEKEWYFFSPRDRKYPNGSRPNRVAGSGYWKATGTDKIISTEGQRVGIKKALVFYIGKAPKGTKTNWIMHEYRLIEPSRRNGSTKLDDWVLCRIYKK
Outline: as §1

GST-ATAF1 NAC domain = molecular target: T3, GST-ATAF1 NAC domain (Arabidopsis thaliana, UniProt Q39013 7-158); conditions: protein: recombinant; tags: GST; chain copies: 2; dsDNA, one strand shown
T3 sequence: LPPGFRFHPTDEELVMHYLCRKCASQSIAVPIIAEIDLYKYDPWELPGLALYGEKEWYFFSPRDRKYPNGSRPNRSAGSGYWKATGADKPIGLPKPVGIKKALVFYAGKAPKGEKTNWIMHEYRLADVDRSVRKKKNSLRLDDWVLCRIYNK
Outline: as §1

[1] = molecular target: T4, GST-ANAC092(1-285) full length (Arabidopsis thaliana, UniProt Q9FKA0 1-285); conditions: protein: recombinant; tags: GST; chain copies: 2; dsDNA, one strand shown
T4 sequence: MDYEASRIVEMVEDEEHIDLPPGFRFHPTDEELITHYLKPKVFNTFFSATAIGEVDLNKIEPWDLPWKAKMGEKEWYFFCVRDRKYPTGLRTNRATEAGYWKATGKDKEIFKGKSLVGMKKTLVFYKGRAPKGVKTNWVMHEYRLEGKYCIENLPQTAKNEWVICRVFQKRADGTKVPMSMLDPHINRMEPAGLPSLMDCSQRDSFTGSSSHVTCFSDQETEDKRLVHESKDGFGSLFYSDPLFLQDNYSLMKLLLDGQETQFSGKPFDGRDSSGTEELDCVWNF
Outline: as §1

GST-NAP(1-166) = molecular target: T5, GST-NAP(1-166) (Arabidopsis thaliana, UniProt O49255 1-166); conditions: protein: recombinant; tags: GST; chain copies: 2; dsDNA, one strand shown
T5 sequence: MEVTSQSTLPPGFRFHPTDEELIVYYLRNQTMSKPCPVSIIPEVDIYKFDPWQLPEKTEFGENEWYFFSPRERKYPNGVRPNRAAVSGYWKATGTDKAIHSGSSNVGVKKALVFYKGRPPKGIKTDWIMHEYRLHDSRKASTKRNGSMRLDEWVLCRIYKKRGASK
Outline: as §1

GST-NST2(1-184) = molecular target: T6, GST-NST2(1-184) (Arabidopsis thaliana, UniProt Q9M274 1-184); conditions: protein: recombinant; tags: GST; chain copies: 2; dsDNA, one strand shown
T6 sequence: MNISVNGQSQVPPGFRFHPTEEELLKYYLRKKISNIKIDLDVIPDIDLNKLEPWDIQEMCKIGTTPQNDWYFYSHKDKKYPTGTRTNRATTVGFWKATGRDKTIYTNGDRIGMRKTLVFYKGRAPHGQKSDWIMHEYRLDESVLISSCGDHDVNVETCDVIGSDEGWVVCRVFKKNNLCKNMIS
Outline: as §1

GST-SND1(1-203) = molecular target: T7, GST-SND1(1-203) (Arabidopsis thaliana, UniProt Q9LPI7 1-203); conditions: protein: recombinant; tags: GST; chain copies: 2; dsDNA, one strand shown
T7 sequence: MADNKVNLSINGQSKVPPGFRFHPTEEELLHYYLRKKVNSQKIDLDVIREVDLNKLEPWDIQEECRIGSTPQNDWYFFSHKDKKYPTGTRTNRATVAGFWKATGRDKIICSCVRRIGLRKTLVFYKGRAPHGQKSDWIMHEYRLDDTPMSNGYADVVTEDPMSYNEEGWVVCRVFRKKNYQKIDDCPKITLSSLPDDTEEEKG
Outline: as §1

GST-VND3 NAC domain = molecular target: T8, GST-VND3 NAC domain (Arabidopsis thaliana, UniProt Q9FH59 12-162); conditions: protein: recombinant; tags: GST; chain copies: 2; dsDNA, one strand shown
T8 sequence: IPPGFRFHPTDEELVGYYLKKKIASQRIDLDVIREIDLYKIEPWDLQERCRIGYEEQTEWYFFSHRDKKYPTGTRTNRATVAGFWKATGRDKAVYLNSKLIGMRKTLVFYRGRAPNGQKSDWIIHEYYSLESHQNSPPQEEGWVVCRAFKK
Outline: as §1

GST-VND7 NAC domain = molecular target: T9, GST-VND7 NAC domain (Arabidopsis thaliana, UniProt Q9C8W9 9-158); conditions: protein: recombinant; tags: GST; chain copies: 2; dsDNA, one strand shown
T9 sequence: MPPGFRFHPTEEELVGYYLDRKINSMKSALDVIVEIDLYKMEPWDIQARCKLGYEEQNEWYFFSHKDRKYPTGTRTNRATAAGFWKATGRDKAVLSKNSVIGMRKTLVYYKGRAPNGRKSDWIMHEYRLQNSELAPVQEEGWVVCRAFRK
Outline: as §1

GST-WRKY1(266-371) = GST-WRKY1(266-371) (Arabidopsis thaliana, UniProt Q9SI37 266-371); conditions: protein: recombinant; tags: GST; dsDNA, one strand shown
Outline: as §1

GST-ANAC055(1-171) = molecular target: T10, GST-ANAC055(1-171) (Arabidopsis thaliana, UniProt Q9LDY8 1-171); conditions: protein: recombinant; tags: GST; chain copies: 2; dsDNA, one strand shown
T10 sequence: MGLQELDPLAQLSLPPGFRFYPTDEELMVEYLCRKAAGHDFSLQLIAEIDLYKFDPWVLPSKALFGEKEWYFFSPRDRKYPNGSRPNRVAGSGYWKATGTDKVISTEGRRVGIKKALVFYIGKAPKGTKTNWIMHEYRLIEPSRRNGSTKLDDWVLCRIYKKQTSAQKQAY
Outline: as §1

GST-NTL8 NAC domain = molecular target: T11, GST-NTL8 NAC domain (Arabidopsis thaliana, UniProt Q9XIN7 14-156); conditions: protein: recombinant; tags: GST; chain copies: 2; dsDNA, one strand shown
T11 sequence: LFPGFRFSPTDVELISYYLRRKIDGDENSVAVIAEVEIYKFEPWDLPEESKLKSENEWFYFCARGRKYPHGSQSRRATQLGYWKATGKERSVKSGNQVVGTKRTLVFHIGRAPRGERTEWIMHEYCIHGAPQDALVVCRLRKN
Outline: as §1

GST-NTL6(1-168) = GST-NTL6(1-168) (Arabidopsis thaliana, UniProt Q9SCK6 1-168); conditions: protein: recombinant; tags: GST; chain copies: 2; dsDNA, one strand shown
Outline: as §1

GST-WRKY1(266-371), sequence (Q9SI37 266-371): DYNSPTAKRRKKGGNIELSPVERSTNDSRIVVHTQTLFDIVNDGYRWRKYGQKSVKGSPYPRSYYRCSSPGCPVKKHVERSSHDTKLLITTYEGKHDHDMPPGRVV
GST-NTL6(1-168), sequence (Q9SCK6 1-168): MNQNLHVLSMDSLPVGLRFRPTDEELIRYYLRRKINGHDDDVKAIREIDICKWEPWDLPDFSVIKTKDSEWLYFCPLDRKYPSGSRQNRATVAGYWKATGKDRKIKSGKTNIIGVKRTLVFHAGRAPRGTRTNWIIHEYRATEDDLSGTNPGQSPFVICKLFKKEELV

Sequence | binding signal (GST-ANAC092(1-176)) [E-score] | binding signal (GST-ANAC019 NAC domain) [E-score] | binding signal (GST-ATAF1 NAC domain) [E-score] | binding signal [1] [E-score] | binding signal (GST-NAP(1-166)) [E-score] | binding signal (GST-NST2(1-184)) [E-score] | binding signal (GST-SND1(1-203)) [E-score] | binding signal (GST-VND3 NAC domain) [E-score] | binding signal (GST-VND7 NAC domain) [E-score] | binding signal (GST-WRKY1(266-371)) [E-score] | binding signal (GST-ANAC055(1-171)) [E-score] | binding signal (GST-NTL8 NAC domain) [E-score] | binding signal (GST-NTL6(1-168)) [E-score]
GACGCAAA | 0.382 | 0.0555 | 0.0741 | 0.411 | 0.233 | 0.123 | 0.289 | 0.135 | 0.099 | 0.117 |  |  | 
TAGAGTAA | 0.177 |  | 0.0567 | 0.263 |  | 0.216 | 0.401 | 0.117 | 0.128 | 0.0876 | 0.0921 | 0.065 | 
CGTGCACG | 0.354 | 0.464 | 0.304 | 0.418 | 0.378 | 0.221 | 0.0947 | 0.426 | 0.391 | 0.0812 | 0.424 | 0.0868 | 
ACACGGAA | 0.464 | 0.486 | 0.376 | 0.458 | 0.45 | 0.328 | 0.057 | 0.467 | 0.479 |  | 0.481 |  | 0.0747
CTTACGCA | 0.359 | 0.265 | 0.187 | 0.389 | 0.243 | 0.278 | 0.429 | 0.255 | 0.295 |  | 0.199 | 0.111 | 0.0871
TACGCAAA | 0.469 | 0.385 | 0.323 | 0.469 | 0.355 | 0.393 | 0.473 | 0.405 | 0.334 |  | 0.315 | 0.0978 | 0.104
ACGGAAGC | 0.299 | 0.436 | 0.289 | 0.298 | 0.236 | 0.257 | 0.209 | 0.385 | 0.266 |  | 0.374 |  | 0.0877
TGCCGTAA | 0.432 | 0.448 | 0.436 | 0.433 | 0.402 | 0.328 | 0.457 | 0.437 | 0.449 |  | 0.408 | 0.324 | 0.114
AAGTAAGC | 0.284 | 0.104 | 0.199 | 0.358 | 0.0599 | 0.171 | 0.361 | 0.21 | 0.272 |  | 0.158 | 0.337 | 0.404
